HCMV antiviral: human cytomegalovirus inhibition; HFF cells, HCMV-luciferase reporter, 72 h; active compounds read low; activity change, negative = inhibition, % at 57.5 µM; 410,000 tested, 4.5% active; in the data active = activity change below about -60%; inconclusive = no clear call, values can overlap the other calls; inactive = above about -39%
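Cell-based, HFFs, 1000 cells/well, 16 h 37C; cpds in DMSO + HCMV-luc, MOI 1 PFU/cell; 72 h 37C; OneGlo luminescence after 5 min RT; norm. to buffer vs Salinomycin 10uM.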
Pf growth 96h: P. falciparum growth inhibition at 96 hour, primary screen for plastid delayed-death inhibitors. Potency, µM (doses to about 28.7 µM), for inactives: at the highest dose activity change, negative = inhibition, hits mostly inhibitors. 320,000 tested, 6.9% active. AID 504834. P. falciparum luciferase reporter growth, 96 h; note: potency is the fitted concentration of half-maximal effect
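Infected RBCs, 2% Hct / 0.05% parasitemia final; luciferase-reporter P. falciparum; cpd 96 h, 37 C, 5% CO2; luciferase detection reagent; luminescence.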
Sm TGR block: S. mansoni TGR enzyme inhibition. purified TGR, DTNB reduction, TNB absorbance 405 nm. 360,000 tested, 3% active. Q962Y6. Potency, µM (top dose mostly 114 µM), without a hit: at the top dose activity change, negative = inhibition, actives largely listed as inhibitors; note: potency is the fitted concentration of half-maximal effect; nearly all actives have a fitted effect of over 60% in size
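Kinetic colorimetric format: TGR-catalysed, NADPH-driven DTNB reduction monitored via TNB absorbance. Enzyme dispensed at 20 nM; compound exposure 15 min at room temperature before reaction start.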
Giardia FBPA inh: Giardia lamblia aldolase inhibition; Potency, µM (doses to about 59.6 µM), without a hit: at the top dose activity, negative = inhibition, actives largely listed as inhibitors; A8B2U2; AID 2451; purified Giardia FBPA; 290,000 tested, 0.71% active; note: potency is the fitted concentration of half-maximal effect; nearly all actives have a fitted effect of over 55% in size
Target sequence (A8B2U2 whole entry, looked up): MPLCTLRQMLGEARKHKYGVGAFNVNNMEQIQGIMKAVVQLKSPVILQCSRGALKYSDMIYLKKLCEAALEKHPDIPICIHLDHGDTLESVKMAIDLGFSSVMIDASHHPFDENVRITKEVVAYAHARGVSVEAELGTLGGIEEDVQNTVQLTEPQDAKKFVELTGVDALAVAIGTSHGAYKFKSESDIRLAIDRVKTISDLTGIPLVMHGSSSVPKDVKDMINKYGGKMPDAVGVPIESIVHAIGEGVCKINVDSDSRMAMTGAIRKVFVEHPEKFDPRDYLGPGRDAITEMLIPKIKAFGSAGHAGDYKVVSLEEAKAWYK
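40 nM FBPA preincubated 10 min at RT with compound (up to 57.5 uM final), then substrate plus GAPDH/TPI/NAD/arsenate coupling and diaphorase/resazurin added. Fluorescence read after 20 min at RT, 525/598 nm.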
Pf growth 48h: P. falciparum growth inhibition at 48 hours (one generation). AID 504832. P. falciparum luciferase growth in erythrocytes, 48 h. Potency, µM (titrated, usually from 28.7 µM), for the others: at the highest dose activity change, negative = inhibition, hits mostly inhibitors. 310,000 tested, 5.9% active; note: potency is the fitted concentration of half-maximal effect
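Compounds are pin-transferred into medium, infected erythrocytes (2% hematocrit, 0.1% parasitemia final) are added, and plates sit one parasite generation at 37 C in 5% CO2. Detection reagent is then added and luminescence measured.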
Starred values were filed as active, the others as inactive; ? = inconclusive; nt = not tested or not shown. In the library only some 14% were active in any assay of this set; here they are far more common. Unless noted, calls come from the whole dose curve; as a rule, active = well fitted curve in the direction sought with a large enough effect; inconclusive = small, poorly fitted or top-dose-only effect, or another doubt; inactive = no such curve, though single readings can be large; an effect the other way counts as inactive or inconclusive. % is set by controls: 0 for no effect and ±100 for the full control effect.

SMILES	HCMV antiviral	Pf growth 96h	Sm TGR block	Giardia FBPA inh	Pf growth 48h
CCOc1ccccc1C(=O)NC(C)c1ccc(-n2ccnc2)cc1 (stereo unspecified)	-37.2	8.28µM*	?	-8.4%	?
COc1ccc(C2c3c(-c4ccccc4O)n[nH]c3C(=O)N2Cc2ccco2)cc1 (stereo unspecified)	?	9.28µM*	-7.3%	-0.7%	?
O=C(COc1ccc2ccccc2c1)Nc1ccc(Br)cc1C(=O)O	-29.2	?	-27.7%	-20.1%	3.2%
CC[C@@H](C(=O)[C@@H](C)[C@@H](O)[C@H](C)CCc1ccc(C)c(O)c1C(=O)O)[C@H]1O[C@](CC)([C@H]2CC[C@](O)(CC)[C@H](C)O2)C[C@@H]1C	-99.5*	?	4.7%	20.8%	0.0928µM*
CCCCCN1C(=O)c2cc(OC)ccc2[C@@]2(C(=O)OCC)Cc3cc(OC)ccc3[C@@H]12	-104.9*	nt	nt	nt	nt
C[C@@H]1CCCCO[C@@H](CN(C)S(C)(=O)=O)[C@@H](C)CN([C@H](C)CO)C(=O)c2cc(N(C)C)ccc2O1	36.6	nt	nt	nt	nt
CCN(C(=O)CSc1nnc(-c2cc3occc3n2C)n1-c1ccccc1C)c1ccccc1	14.0	nt	-5.8%	nt	nt
COc1cccc(-c2nc(CS(=O)(=O)CC(=O)Nc3c(C)cc(C)cc3C)c(C)o2)c1	-62.0*	nt	-13.6%	nt	nt
Cc1cc2nc(CCN(Cc3cccnc3)C(=S)Nc3ccccc3)[nH]c2cc1C	-31.1	7.38µM*	-1.0%	-5.3%	11.7µM*
COc1ccc(OCCNC(=O)c2cccc(Oc3ccc(C(F)(F)F)cc3[N+](=O)[O-])c2)cc1	-66.1*	33.8%	-8.6%	1.3%	8.4%
C#CCOCCOCCOCCNc1nc(N2CCN(C(=O)[C@H]([C@@H](C)CC)n3cc([C@@H](N)CC(C)C)nn3)CC2)nc(N2CCN(C(=O)[C@H]([C@@H](C)CC)n3cc([C@@H](N)CC(C)C)nn3)CC2)n1	-8.6	1.85µM*	28.2µM*	-10.3%	1.65µM*
COc1ccc(C(=O)NCC(c2ccccc2)c2ccccc2)cc1S(=O)(=O)N1CCOCC1	-0.4	nt	nt	nt	nt
Cn1cccc1C(=O)N1CCC2(CCCN(c3ccccc3)C2)CC1	nt	nt	nt	-3.8%	nt
CC(C)C(=O)Nc1ccc(N2CCCC2)c(Cl)c1	29.7	-1.2%	-2.4%	0.0%	16.8%
Cc1cccc(C)c1NC(=O)CNC(=O)c1c(C)nn(-c2ccccc2)c1Cl	-19.4	2.1%	-2.2%	nt	0.0%
CC1CCC2(CC1)NC(=O)N(CC(=O)N(Cc1ccccc1)C(C)(C)C)C2=O (stereo unspecified)	-7.4	-0.5%	-0.6%	nt	18.5%
COc1cc(NC(=S)NCCC(c2ccccc2)c2ccccc2)cc(OC)c1	?	?	0.0%	-8.4%	13.1µM*
Cc1nc2sc(C(N)=O)c(N)c2c(-c2ccc(Br)cc2)c1C(=O)Nc1ccc(Cl)cc1	-77.9*	nt	1.4%	nt	nt
CCC/C=C(\CCC)C(NC(=O)OCC(C)C)c1ccccc1 (stereo unspecified)	nt	nt	nt	6.8%	nt
Cc1cccc(C2c3[nH]c4ccccc4c3CCN2Cc2cnn(-c3ccc(F)cc3)c2)n1 (stereo unspecified)	15.8	22.4%	5.8%	-10.5%	10.4µM*
CC1CCN(C(=O)N2c3ccccc3Sc3ccccc32)CC1	-39.5	nt	0.0%	1.7%	nt
CCC1=Nc2cc(C(=O)NCCN3CCCC3)ccc2Sc2ccccc21	?	2.33µM*	7.0%	-6.1%	?
CC(C)(C)C1CCc2c(sc(NC(=O)Cn3nnc(-c4cccc(C(F)(F)F)c4)n3)c2C#N)C1 (stereo unspecified)	11.8	nt	-6.4%	nt	nt
CCOC(=O)c1sc(NC(=O)c2cccc(S(=O)(=O)N3CCc4ccccc43)c2)c(C#N)c1C	-98.9*	17.9%	-0.3%	0.1%	?
CCOc1ccc(N(Cc2cc3ccc(C)cc3[nH]c2=O)S(=O)(=O)c2ccccc2)cc1	?	?	-12.6%	-11.0%	?
SMILES	HCMV antiviral	Pf growth 96h	Sm TGR block	Giardia FBPA inh	Pf growth 48h
O=C(C[n+]1cc(-c2ccc(F)cc2)n2c1CCC2)OCc1ccccc1	31.9	10.0%	15.3%	6.9%	14.2%
CC1CCN(S(=O)(=O)c2ccc([N+](=O)[O-])cc2)CC1	-5.8	?	-28.1%	-1.2%	12.9%
CCCC(=O)NC(=S)Nc1ccc(N2CCOCC2)c(Cl)c1	-21.5	11.7µM*	-36.0%	-3.2%	?
O=C(Nc1ccccc1F)N1C[C@@H]2[C@H](c3ccccc31)[C@H](CO)N2C(=O)Nc1ccccc1	1.2	nt	nt	nt	nt
CCn1nc(NS(=O)(=O)c2ccc([N+](=O)[O-])cc2)c2cc3ccccc3nc21	-20.9	?	-3.7%	nt	5.4%
CC(C)(C)c1ccc(C(=O)NCCC(=O)Nc2cc(Cl)ccc2N2CCOCC2)cc1	0.0	?	-2.8%	nt	13.1µM*
COc1cccc(CN2CCN(C3CCN(c4ccccc4F)CC3)CC2CCO)c1 (stereo unspecified)	-21.4	?	22.4µM*	0.9%	-23.5%
CC[C@@H](C)[C@H](C(CC(=O)N1CCCC1[C@@H](OC)[C@H](C)C(=O)N[C@H](Cc1ccccc1)c1nccs1)OC)N(C)C(=O)[C@H](NC(=O)[C@@H](C(C)C)N(C)C)C(C)C (stereo partly specified)	-90.7*	nt	nt	nt	nt
O=C(Nc1cc(C(=O)N2CCN(c3ccccc3O)CC2)ccc1Cl)c1cccs1	-28.3	?	-15.6%	nt	?
CS(=O)(=O)N(Cc1ccccc1)c1ccc(C(=O)Nc2ccc(Cl)cc2)cc1	-87.7*	nt	-0.3%	nt	nt
CC(=O)N1CCN(c2ccc(NC(=O)c3ccc([N+](=O)[O-])cc3)cc2)CC1	6.9	-4.2%	-3.6%	5.3%	0.0%
CCOc1ccc(C(=O)Nc2ccc3nc(Nc4cccc(C(F)(F)F)c4)cc(C)c3c2)cc1OCC	-62.5*	nt	-1.3%	nt	nt
CCC(=O)OCc1cc(=O)oc2ccc3ccccc3c12	4.1	25.3%	-2.3%	-0.7%	5.4%
O=C(CCNC(=O)c1ccc([N+](=O)[O-])cc1)NCc1ccco1	-72.0*	-32.3%	-6.9%	nt	-21.7%
Cn1cnc2c(=O)oc3ccc(S(=O)(=O)Nc4ccc(F)cc4)cc3c21	16.1	nt	0.7%	nt	nt
O=C(CN1CCSc2ccccc21)NCc1ccccc1F	58.3	nt	2.6%	nt	nt
O=C(Nc1cccc([N+](=O)[O-])c1)c1ccc(N2CCCC2=O)cc1	-33.3	51.9%	-5.1%	2.0%	44.8%
CCO[C@H]1OC(C(=O)NC2CC2)=C[C@@H](c2csc3ccccc23)[C@@H]1CCCO	21.6	0.185µM*	6.9%	5.3%	?
CCCOc1ccc(C2c3c(oc4ccccc4c3=O)C(=O)N2CCN(CC)CC)cc1OC (stereo unspecified)	-17.0	?	-16.6%	13.3%	1.47µM*
Cc1ccc(CNC(=O)c2cc3cc(Br)ccc3oc2=N)cc1	30.5	23.3%	-17.7%	nt	4.8%
CCC(C)NC(=O)c1sc2nc(C)c(C(=O)Nc3ccc(Cl)cc3)c(-c3ccc(Br)cc3)c2c1N (stereo unspecified)	-3.5	nt	0.9%	nt	nt
COc1ccc(CN2CCc3nc(SCC(=O)Nc4cc(C)cc(C)c4)[nH]c(=O)c3C2)cc1	9.3	nt	1.9%	nt	nt
COc1ccc(C(=O)NC(=S)NCCc2ccccc2)cc1	-16.9	21.6%	nt	-4.2%	12.3%
O=C(Nc1ccn(Cc2ccccc2F)n1)c1ccc(COc2ccccc2Cl)cc1	-97.6*	nt	3.9%	-7.2%	?

From PubChem BioAssay
